The text below walks through data of PubChem BioAssay (NCATS).

Records with an inconclusive call do not appear. The source made the active and inactive calls. Calls follow the shape of the dose curve; as a rule, active = well fitted curve in the direction sought with a large enough effect; inconclusive = small, poorly fitted or top-dose-only effect, or another doubt; inactive = no such curve, though single readings can be large; an effect the other way counts as inactive or inconclusive.
% is scaled to controls: 0 for no effect and ±100 for the full control effect.

Metallo-beta-lactamase type 2 (Klebsiella pneumoniae), sequence (C7C422 whole entry, looked up): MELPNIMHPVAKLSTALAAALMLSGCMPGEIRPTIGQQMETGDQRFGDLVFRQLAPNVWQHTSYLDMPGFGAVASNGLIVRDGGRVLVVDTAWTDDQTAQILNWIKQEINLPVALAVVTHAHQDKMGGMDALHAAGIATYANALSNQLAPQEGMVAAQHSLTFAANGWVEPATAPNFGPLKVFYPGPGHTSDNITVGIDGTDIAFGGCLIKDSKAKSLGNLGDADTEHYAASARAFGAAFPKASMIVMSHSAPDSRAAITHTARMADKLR
Glutathione peroxidase 1 (Homo sapiens), sequence (P07203 whole entry, looked up): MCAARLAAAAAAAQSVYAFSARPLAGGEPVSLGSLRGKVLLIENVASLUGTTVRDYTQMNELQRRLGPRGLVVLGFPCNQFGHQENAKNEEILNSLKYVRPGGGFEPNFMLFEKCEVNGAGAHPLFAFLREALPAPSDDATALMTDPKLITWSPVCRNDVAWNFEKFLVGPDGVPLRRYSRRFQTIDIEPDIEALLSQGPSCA

The target of one assay is Metallo-beta-lactamase type 2 (Klebsiella pneumoniae) (UniProt C7C422). Put plainly: qHTS to identify inhibitors of the New Delhi Metallo-beta-lactamase (NDM): assay validation screen against the NCATS LOPAC Collection (AID 1794843).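 Also: nitrocefin turnover by NDM-1 measured as 485 nm absorbance at plateau.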 The conditions noted are these: NDM-1 enzyme, nitrocefin hydrolysis, absorbance 485 nm; series mostly up to 38.4 µM; activity change, negative = inhibition: at the top concentration. The gist of the method:
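NDM-1 at 2 nM final in 50 mM HEPES pH 7.0, 1 uM ZnSO4, 0.01% Tween20, preincubated with LOPAC compounds pinned in DMSO; 50 uM nitrocefin (stock) added. Hydrolysis read as absorbance at 485 nm in the plateau phase.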
As to `OCc1ccc(-c2nn(Cc3ccccc3)c3ccccc23)o1`, the “activity change, negative = inhibition” value was -2.61% (inactive).
Take `CCN1CCCC1CNC(=O)c1cc(S(N)(=O)=O)ccc1OC` (configuration not stated): the “activity change, negative = inhibition” value is -7.72% (inactive).
Consider `NC(=O)c1ccc2[nH]ccc2c1`, for which the “activity change, negative = inhibition” value was -1.76% (inactive).

A further assay deals with Glutathione peroxidase 1 (Homo sapiens) (UniProt P07203). Kind of assay: Primary qHTS Assay for Inhibitors of Recombinant Selenoprotein Glutathione Peroxidase 1 (GPX1) (AID 1845191). Also: nearly all actives have a fitted effect of over 65% in size. The conditions noted are these: recombinant GPX1, GR-coupled NADPH fluorescence, 15 min; series mostly up to 48.8 µM; activity, negative = inhibition: at the top concentration. The gist of the method:
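GR-coupled assay: compounds preincubated 30 min at room temperature with GPX1, then reaction started with CHP; final 10 nM GPX1, 1 mM GSH, 0.5 mM CHP, 0.5 mM NADPH, 100 nM GR, 0.01% BSA, pH 7.5 Tris buffer. NADPH fluorescence (340/450 nm) read at 0 and 15 min.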
In general terms: Quantitative high-throughput screening tests each substance at several concentrations.
Turning to `CCCCCCNC(=O)n1cc(F)c(=O)[nH]c1=O`, the Potency entry was “inactive”.
In the case of `COc1c(N2CCNC(C)C2)c(F)cc2c(=O)c(C(=O)O)cn(C3CC3)c12` (configuration not stated), the “activity, negative = inhibition” value is -21.5% (inactive).
Turning to `CCn1cc(C(=O)O)c(=O)c2cc(F)c(N3CCNCC3)cc21`, the “activity, negative = inhibition” value was -11.2% (inactive).
Still for that read-out and setting: for `CCOC(=O)c1ccc(C#Cc2ccc3c(c2)C(C)(C)CCS3)nc1` the value was -11.8% (inactive); for `CN1CCN(c2c(F)cc3c(=O)c(C(=O)O)cn(CCF)c3c2F)CC1`, -14.4% (inactive).
As to `S=P(N1CC1)(N1CC1)N1CC1`, the Potency result was “inactive”.
As to `OCc1ccc(-c2nn(Cc3ccccc3)c3ccccc23)o1`, the Potency entry was “inactive”.
Same read-out and setting: for `CCC(=O)O[C@]1(C(=O)SCF)[C@H](C)C[C@H]2[C@@H]3C[C@H](F)C4=CC(=O)C=C[C@]4(C)[C@@]3(F)[C@@H](O)C[C@@]21C` the value was “inactive”.
In the case of `CCC(C)(C)c1ccc(CC(C)CN2C[C@@H](C)O[C@@H](C)C2)cc1` (some centres not stated), the result was inactive.
For `CNNCc1ccc(C(=O)NC(C)C)cc1`, the Potency result is “inactive”.
Consider `CCN(C)C(=O)Oc1cccc([C@H](C)N(C)C)c1`, for which the “activity, negative = inhibition” value was 1.69% (inactive).
As to `Cc1c(-c2ccc(O)cc2)n(Cc2ccc(OCCN3CCCCCC3)cc2)c2ccc(O)cc12`, the Potency result was “inactive”.
Consider `CNC1CCCN(c2c(F)cc3c(=O)c(C(=O)O)cn(C4CC4)c3c2OC)C1` (configuration not stated), for which the “activity, negative = inhibition” value is -18.2% (inactive).
For `CC(C)C[C@H](NC(=O)[C@H](CCc1ccccc1)NC(=O)CN1CCOCC1)C(=O)N[C@@H](Cc1ccccc1)C(=O)N[C@@H](CC(C)C)C(=O)[C@@]1(C)CO1`, the Potency result was “inactive”.
